# Assay results taken from PubChem BioAssay (NCI).
# About 79,000 compounds went through this panel and 15% of them were active in at least one assay; those are over-represented in the sample as a whole. Calls of active or inactive are those of the source. Cut-off read from the data, not from the text of the source: active = growth inhibition above about 70%; inactive = the rest.
# Assay: NCI Yeast Anticancer Drug Screen. Data for the mlh1 rad18 strain (AID 175)
# Conditions: S. cerevisiae mlh1 rad18 strain growth inhibition; at 50.0 µM; hits give high values
# How it was run: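 Compound-treated yeast growth, normalised to vehicle controls. Strain bears defined DNA repair mutations.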
row,Compound,growth inhibition
1,O=C1CCCCc2cccc(O)c21,2.1% (inactive)
2,CC(O)COC(C)COC(C)c1ccccc1 (stereo unspecified),4.65% (inactive)
3,COc1cc(\C=N/N=C/C=C/c2ccccc2)cc(OC)c1OC,15.5% (inactive)
4,CN(C)C(=O)C1C2CCC(C3CC32)C1C(=O)N(C)C (stereo unspecified),23.4% (inactive)
5,Cc1n[nH]c2ccccc2c1=O,-9.95% (inactive)
6,O=C(Nn1c(=S)[nH][nH]c1=S)c1ccccc1,21.4% (inactive)
7,C=CC(=O)NC1CCCCC1,-22.4% (inactive)
8,OCC1CC(c2ccccc2)=NO1 (stereo unspecified),-17.6% (inactive)
9,CCOC(=O)c1[nH]c2ccsc2c1C[N+]1(C)CCCCC1,16.3% (inactive)
10,COc1ccccc1C(=O)Nc1c(C)cccc1Cl,7% (inactive)
11,ICC1OCOC2C(CI)OCOC12 (stereo unspecified),9.5% (inactive)
